Compounds without any hit were thinned out: in the full panel of roughly 79,000, 15% have a hit. Calls of active or inactive are those of the source. Cut-off read from the data, not from the text of the source: active = growth inhibition above about 70%; inactive = the rest.
Assays:
[1] = NCI Yeast Anticancer Drug Screen. Data for the rad50 strain (AID 155);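 note: 0% = growth of vehicle-only cultures of the same strain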; conditions: S. cerevisiae rad50 strain growth inhibition; at 50.0 µM; active compounds read high
How it was run: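 Cells are treated with compound, grown, and their growth is then scored against vehicle-only cultures of the same repair-deficient yeast strain.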

[2] = NCI Yeast Anticancer Drug Screen. Data for the mec2-1 strain (AID 157); conditions: S. cerevisiae mec2-1 strain, at 50.0 µM, active compounds read high
How it was run: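 Mutant yeast (mec2-1) grown with compound; growth inhibition relative to vehicle control reported.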

[3] = NCI Yeast Anticancer Drug Screen. Data for the sgs1 mgt1 strain (AID 161);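 note: 0% = growth of cultures given vehicle only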; conditions: S. cerevisiae sgs1 mgt1 strain, at 50.0 µM, active compounds read high
How it was run: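 Growth of a repair-deficient yeast mutant was monitored after compound treatment and expressed as inhibition relative to vehicle-treated cultures.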

[4] = NCI Yeast Anticancer Drug Screen. Data for the cln2 rad14 strain (AID 165);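 note: 0% = growth equal to vehicle treated cultures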; conditions: S. cerevisiae cln2 rad14 strain, at 50.0 µM, active compounds read high
How it was run: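 Readout is yeast growth inhibition versus vehicle-treated controls, using a strain with cln2 and rad14 alterations exposed to compound.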

[5] = NCI Yeast Anticancer Drug Screen. Data for the bub3 strain (AID 167); conditions: S. cerevisiae bub3 mutant strain, at 50.0 µM, active compounds read high
How it was run: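 Part of a panel of yeast mutants defective in DNA damage repair or cell cycle regulation. Each strain is grown with compound, and inhibition is calculated relative to solvent-treated cultures.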

[6] = NCI Yeast Anticancer Drug Screen. Data for the mlh1 rad18 strain (AID 175); conditions: S. cerevisiae mlh1 rad18 strain growth inhibition; at 50.0 µM; active compounds read high
How it was run: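 Genetically defined yeast (DNA repair-deficient) exposed to compounds; growth inhibition determined relative to vehicle.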

Measured: growth inhibition

Oc1[nH]c2ccccc2c1N=NC(=S)Nc1cccc(Cl)c1
inactive: [1] -0.35% | [2] 4.4% | [3] 55.5% | [4] 35% | [5] 23.5% | [6] 15.2%

CC12CC3CC(C1)CC(NCCO)(C3)C2
inactive: [1] -0.8% | [2] -13.7% | [3] -14.3% | [4] -83.7% | [5] -5.45% | [6] -4.35%

CCCCCCCCCCCCC1CC(=O)OC1=O (stereo not drawn)
inactive: [1] 3.65% | [2] -15.4% | [3] 13% | [4] 18.1% | [5] 32.5% | [6] -8.85%

Cc1c2c(cc3c1[nH]c1ccccc13)C(c1ccc(F)cc1)=NCC2
inactive: [1] -1.8% | [2] 5.55% | [3] 1.85% | [4] -51% | [5] -0.6% | [6] -2.45%

COc1cc(N)c2c(c1)SC(c1ccccc1)C(=O)N2 (stereo not drawn)
inactive: [1] -23.6% | [2] 4.25% | [3] 1% | [4] 14.1% | [5] 32.6% | [6] 15.7%

Cc1[nH]nc2c(=O)n(N)nnc12
inactive: [1] 18.4% | [2] 7.3% | [3] 0.35% | [4] -16.9% | [5] -15.8% | [6] 26.4%

O=C1COC(=O)N1
inactive: [1] -6.85% | [2] -22.4% | [3] -3.45% | [4] -3.35% | [5] 0.2% | [6] 8.25%

CCCn1cc2c(=O)[nH]c(SC)nc2n1
inactive: [1] -4.95% | [2] -20.8% | [3] -1.35% | [4] -13.1% | [5] -12.7% | [6] 10.8%

N#C/C(=C\NC(=S)NCc1ccccc1)c1nc2ccccc2s1
inactive: [1] 54.1% | [2] 32.4% | [3] 53.5% | [4] 43.3% | [5] 30.5% | [6] 61.5%

CC(=O)c1cc2c(cc1C(C)C)CC[C@H]1[C@](C)(C#N)CCC[C@]21C
inactive: [1] 1% | [2] -1.15% | [3] 1.25% | [4] -26.6% | [5] 15.9% | [6] 31.3%

O=C(O)CCc1ccc2c(c1)OCO2
inactive: [1] -2.1% | [2] -24.1% | [3] -5.85% | [4] -5.4% | [5] -34.1% | [6] -11.4%

C/C(=N/N(CCCCN(/N=C(/C)c1ccccc1)c1ccccc1)c1ccccc1)c1ccccc1
inactive: [1] 48.5% | [2] 13.2% | [3] 17.1% | [4] 26.3% | [5] 1.55% | [6] 39.2%

CCOC(=O)C(C#N)C1(O)C(=O)Nc2ccccc21 (stereo not drawn)
inactive: [1] -4.65% | [2] -5% | [3] -6.7% | [4] 3.8% | [5] 0.55% | [6] 10.2%

CCCCNC1(N(C)C)N=C(N(C)C)N=C(N(C)C)O1 (stereo not drawn)
inactive: [1] -2.2% | [2] -1.4% | [3] -1.05% | [4] 17.8% | [5] 8.35% | [6] -0.45%

CCN(CC)CCOc1ccc(Cc2nc3c([nH]2)c(=O)n(C)c(=O)n3C)cc1
inactive: [1] 21.6% | [2] 2.85% | [3] 14.2% | [4] 34.5% | [5] 5.1% | [6] 11.3%

CCN(CC)CN1C(=O)C(=O)c2ccccc21
inactive: [1] 6.8% | [2] -25.4% | [3] 2.6% | [4] 24.4% | [5] 12.8% | [6] 10.3%

CCOC(=O)n1cccc(C)c1=N
inactive: [1] -10.1% | [2] 13.7% | [3] 18.9% | [4] -17.2% | [5] -8.85% | [6] 27.1%

COc1cc(/C=N/N=C(\N)NO)cc(Cl)c1O
inactive: [1] -20.4% | [2] -29.1% | [3] -27.3% | [4] -19.2% | [5] -8% | [6] -36.1%

COc1ccc(SC(N(C)C)=[N+](C)C)cc1
inactive: [1] -17.1% | [2] 1.1% | [3] 7.1% | [4] 11.4% | [5] 2.8% | [6] 3.8%

CC(=O)[C@H]1[C@H](C)C[C@H]2[C@@H]3CCC4=CC(=O)CC[C@]4(C)[C@@]3(F)C(=O)C[C@@]21C
inactive: [1] -5.45% | [2] 1.2% | [3] -3.3% | [4] -28.4% | [5] 6% | [6] 4%

COc1ccc(N2N=NN(C(C)C)/C2=C(/Cl)c2nnnn2-c2ccc(OC)cc2)cc1
inactive: [1] 25.8% | [2] 42.9% | [3] 33.8% | [4] 19.1% | [5] 24.9% | [6] 39.3%

CCCCCC(C)C(C#N)C(=O)OCC (stereo not drawn)
inactive: [1] 1.2% | [2] -18.4% | [3] -14.4% | [4] -3.75% | [5] -18.9% | [6] -20.9%

CCc1[nH]c(=O)c2oc3cc4ccccc4cc3c2c1C(=O)O
inactive: [1] -43.9% | [2] -35.5% | [3] -55.6% | [4] -29.4% | [5] -17.8% | [6] -70.3%

CC(C)(N)CNCCO
inactive: [1] -3.25% | [2] 2.05% | [3] -8.9% | [4] -18.1% | [5] -1.7% | [6] 0.4%

CC(C)=CCSC(N)N
inactive: [1] 14.4% | [2] 21.1% | [3] 24.1% | [4] 9.35% | [5] 17.4% | [6] -1.7%

O=[N+]([O-])c1nccn1COCCI
inactive: [1] 7.25% | [2] 15.4% | [3] -0.2% | [4] 3.3% | [5] 7.75% | [6] 52.3%

CC1CCC2(CC1)OC(C)C(C)O2 (stereo not drawn)
inactive: [1] 20.1% | [2] -2.4% | [3] 4.9% | [4] -34.6% | [5] 28.8% | [6] 10.7%

C/C=C/C(=O)NN
inactive: [1] 13.3% | [2] 7.85% | [3] -4.65% | [4] -21.2% | [5] -2.9% | [6] 25.8%

O=C1CSC(c2c[nH]c3ccccc23)N1c1cccc([N+](=O)[O-])c1 (stereo not drawn)
inactive: [1] -61.2% | [2] -39.5% | [3] -59.9% | [4] -0.7% | [5] -59% | [6] -39%

O=C(CSc1nc(-c2ccccc2)c(-c2ccccc2)[nH]1)NNC(=S)Nc1ccccc1
inactive: [1] 6.45% | [2] 0.5% | [3] -7.15% | [4] -26.3% | [5] 54.5% | [6] 3%

CCOC(=O)NC(=O)c1cn(CC(=O)NCC(=O)NCC(=O)N2CCN(CCn3c(C)nc(C(N)=O)c3N)CC2)c(=O)[nH]c1=O
inactive: [1] 12.8% | [2] 8.9% | [3] 5.25% | [4] -18.8% | [5] 2.75% | [6] -4.85%

C=CCSc1ncnc2c1c(C#N)cn2C1OC(CO)C(O)C1O (stereo not drawn)
inactive: [1] 22% | [2] -21.2% | [3] -16.9% | [4] 17.5% | [5] 7.25% | [6] 28.4%

O=C1c2ccccc2C(=O)C1(Cl)C(Cl)c1ccc([N+](=O)[O-])cc1 (stereo not drawn)
active: [1] 99.3% | [2] 98.9% | [3] 99.6% | [4] 99.1% | [5] 99.3% | [6] 99.5%

CC[O-].CC[O-].O=C([CH-]C(=O)c1cccnc1)c1ccccc1.O=C([CH-]C(=O)c1cccnc1)c1ccccc1.[Ti+4]
inactive: [1] -0.05% | [2] 19.8% | [3] -19.9% | [4] -16.2% | [5] -11.6% | [6] -8.4%

CCCCSc1nc(NCC)nc(NCC)n1
inactive: [1] 63.6% | [2] 38.9% | [3] 67% | [4] 27.1% | [5] 40.5% | [6] 41.9%

COC(=O)C(C(=O)C(=O)Nc1cccc(OC)c1)c1cnc2ccccc2n1 (stereo not drawn)
inactive: [1] -16.4% | [2] -8.85% | [3] -9.45% | [4] 21.2% | [5] 6.9% | [6] -10.5%

c1ccc(C2N3CCCCC3[C@@H]3c4[nH]c5ccccc5c4CCN23)nc1 (stereo partly drawn)
inactive: [1] -26.8% | [2] -36.5% | [3] -6.5% | [4] 13.3% | [5] -25.9% | [6] -4.1%

CSc1nc(NC2OCC(OC(C)=O)C(OC(C)=O)C2OC(C)=O)c(N=CC=Nc2c(NC3OCC(OC(C)=O)C(OC(C)=O)C3OC(C)=O)nc(SC)n(C)c2=O)c(=O)n1C (stereo not drawn)
inactive: [1] -4.3% | [2] -4.85% | [3] -19.8% | [4] -16.3% | [5] 7.95% | [6] 12.4%

From PubChem BioAssay (NCI)
